# An excerpt weighted towards active compounds, which were near 4% of everything screened.
# AF4-AF9 inh: inhibitors of human MLL-AF4/AF9 interaction | AlphaScreen, biotin-AF4 peptide binding to FLAG-AF9 | inhibition, % at 10 µM | actives 0.47% (n = 350,000) | AID 651704;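 active means every replicate reaching a set inhibition limit, whatever the replicate mean, cut at about 25% in these data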;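 further: 0% = plate neutral control median and 100% = total signal loss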
# Target sequence (P42568 whole entry, looked up): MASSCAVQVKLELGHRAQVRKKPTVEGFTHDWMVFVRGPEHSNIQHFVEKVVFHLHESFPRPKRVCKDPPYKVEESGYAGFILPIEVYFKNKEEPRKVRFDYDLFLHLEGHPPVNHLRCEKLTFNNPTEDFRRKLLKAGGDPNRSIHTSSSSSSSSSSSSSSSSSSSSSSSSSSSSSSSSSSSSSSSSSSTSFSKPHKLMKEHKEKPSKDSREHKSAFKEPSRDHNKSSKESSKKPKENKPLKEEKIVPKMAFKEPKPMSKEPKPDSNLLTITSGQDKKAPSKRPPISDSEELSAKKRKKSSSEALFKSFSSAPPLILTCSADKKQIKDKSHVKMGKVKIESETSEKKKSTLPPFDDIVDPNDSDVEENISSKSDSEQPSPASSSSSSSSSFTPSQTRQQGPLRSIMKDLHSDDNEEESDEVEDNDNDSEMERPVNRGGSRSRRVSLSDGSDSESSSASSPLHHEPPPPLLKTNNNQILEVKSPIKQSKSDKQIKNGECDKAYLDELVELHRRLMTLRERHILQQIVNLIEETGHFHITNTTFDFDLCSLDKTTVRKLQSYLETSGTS
# FGF22 binding: shifts melting point of recombinant human FGF22. AID 651658. activity (Tm shift, normalised), % at 9.99 µM. actives 1.5% (n = 340,000). recombinant FGF22 thermal shift, SYPRO orange fluorescence; percent of sucrose octasulfate shift, DMSO zero;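 active means mean Tm shift, scaled 0 neutral to 100 positive control, at about 1.3% or above, every replicate too, limit read from the data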
# ERAP1 HTS inh: inhibitors of human ERAP1 aminopeptidase. actives 0.15% (n = 340,000). AID 652197. recombinant ERAP1, Leu-AMC fluorescence, 60 min. Q9NZ08. inhibition, % at 10.7 µM;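 active means mean replicate inhibition of at least 30%, or all replicates individually reaching that 30% level; inactive means mean below 30% and not every replicate reaching it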;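 further: 0% = neutral control wells and 100% = L-leucinethiol positive control wells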
# RAD52 inh: blocks human RAD52 DNA annealing. recombinant RAD52 DNA annealing, FRET fluorescence. inhibition, % at 18.7 µM. actives 0.46% (n = 360,000). AID 651710;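 active means every replicate showing at least 50% inhibition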
# DENV2 CPE: protects cells from dengue virus 2 cytopathic effect; actives 1.7% (n = 350,000); DENV2-infected cells, cytopathic effect rescue, plate reader; CPE inhibition, % at 9.99 µM; in the data active means CPE inhibition above about 20%, passing the limit was not always enough; tested in BHK-21 cells;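 further: 0% = median of neutral control wells and 100% = median of positive control wells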
# Active calls of the source: *; ? = inconclusive; . = not tested or not shown; ! = not confirmed by another sample.
SMILES,AF4-AF9 inh,FGF22 binding,ERAP1 HTS inh,RAD52 inh,DENV2 CPE
CC(C)(C)OC(=O)NOCC(=O)N(CC(=O)c1ccccc1)Cc1ccccc1,.,0,-2,-8,29*
COc1ccc(/C=C/C(=O)O)cc1S(=O)(=O)NC1CCS(=O)(=O)C1 (centres undefined),1,44*,1,-16,-3
C[C@@H]1CCCCO[C@H](CN(C)Cc2ccc3c(c2)OCO3)[C@H](C)CN([C@H](C)CO)C(=O)c2cc(NC(=O)Nc3ccc(F)cc3)ccc2O1,11,-1,1,14,-6
COc1ccc(NC(=O)N2CC(=O)N3[C@H](C2)[C@@H](c2ccc(-c4ccccc4)cc2)[C@@H]3CO)cc1,3,.,-1,-3,12
CCCNC(=O)C[C@H]1CC[C@H]2[C@H](COc3ccc(NC(=O)c4cccc(OC)c4)cc3C(=O)N2C)O1,0,0,-1,1,11
CC1=C(C#N)C(=O)NC(=O)/C1=C\c1ccc(-c2cc(C)c(C)cc2[N+](=O)[O-])o1,7,1.6*,1,-22,8
C[C@H]1CN([C@@H](C)CO)C(=O)c2cccc(NS(=O)(=O)c3cccs3)c2O[C@H]1CN(C)Cc1ccncc1,0,0,-5,-45,3
CN(C)C(=O)C[C@@H]1CC[C@@H](NC(=O)c2ccc(F)cc2)[C@H](CO)O1,-3,0,3,6,45*
COc1ccc2c3c(n(C)c2c1)[C@@H](CO)N(C(=O)C1CCOCC1)CC31CN(C(=O)C2CC2)C1,-19,0,1,6,-1
CC(C)CC1C(=O)N(Cc2cn(Cc3ccco3)nn2)CCS(=O)(=O)N1Cc1ccc(-c2cccc(CO)c2)cc1 (centres undefined),-4,0,-1,-19,14
O=C(c1cccc(F)c1)N1CCCCN2[C@H](CO)[C@H](c3ccc(-c4ccncc4)cc3)[C@@H]2C1,-2,0,-2,-8,22*
C[C@@H]1CCCCO[C@H](CN(C)C(=O)Nc2ccc(C(F)(F)F)cc2)[C@H](C)CN([C@H](C)CO)C(=O)c2cc(NS(=O)(=O)c3ccccc3)ccc2O1,1,0,-5,-5,77*
C[n+]1ccc(C(=O)Nc2ccccc2Cl)cc1,-3,0,102*,-7,-3
COC(=O)C[C@H]1c2cc(F)ccc2S(=O)(=O)N1Cc1ccccc1OC,-33,0,-2,-20,16
COc1ccc2c(c1)OC[C@H]1[C@H]2N2C(=O)c3ccc(F)cc3NC(=O)[C@@]2(C)[C@H]1c1ccccc1,.,0,-1,-8,55*
N#Cc1ccc(-c2ccc([C@@H]3[C@@H]4CN(S(=O)(=O)c5ccc(-c6ccccc6)cc5)C[C@H]3N4)cc2)cc1,-2,.,1,79*,2
N#CCCn1nc(-c2ccc(Br)cc2)cc1Nc1ccccc1NC(=O)C(F)(F)F,13,2.5*,-1,-4,2
COc1cc(C(=O)NCCNc2nc3c(C)cccc3cc2C#N)cc(OC)c1OC,-6,0,-4,-25,?
CCOC(=O)/C(=N\Nc1ncnc2ccccc12)c1ccc(C)cc1,42*,-1,4,-86,4
CS(=O)(=O)c1ccc2nc(NC(=O)CCN3C(=O)c4ccccc4C3=O)sc2c1,-3,43*,-4,-16,-8
CCOc1ccc(CCNC(=O)COC(=O)Cn2cnc3ccccc3c2=O)cc1OCC,-2,0,3,9,0
O=C(NCCCn1cccn1)C1CCC(=O)N(Cc2cccc(C(F)(F)F)c2)C1 (centres undefined),-1,0,8,3,3
COc1ccc(S(=O)(=O)N(C)C[C@@H]2Oc3ccc(NC(=O)Nc4ccccc4)cc3C(=O)N([C@H](C)CO)C[C@H]2C)cc1,0,0,0,6,-4
CCN(Cc1ccncc1)C(=O)c1ccco1,-1,0,2,-7,25*
O=C(CSc1nnc(-c2ccco2)o1)N1CCN(c2ccccc2)CC1,-1,43*,2,-8,2
SMILES,AF4-AF9 inh,FGF22 binding,ERAP1 HTS inh,RAD52 inh,DENV2 CPE
O=S(=O)(NCCC1=CCCCC1)c1ccc(Br)cc1,-2,0,0,-11,119*
Cc1cccc(N2CCN(C(C(=O)NCc3ccccc3)c3ccco3)CC2)c1C (centres undefined),2,0,.,-19,3
OC(c1ccccc1)(c1ccccc1)C1CCN(CCCOc2cccc(F)c2)CC1,.,0,-6,-11,56*
CC(C)NC(=O)N(C)C[C@H]1Oc2ccc(NC(=O)Nc3ccc(C(F)(F)F)cc3)cc2C(=O)N([C@H](C)CO)C[C@H]1C,-2,1,-2,11,3
COc1cc(OC)cc(C(=O)NCC2CCN(C(=O)C(=O)c3cc4ccccc4o3)CC2)c1,3,0,0,-3,10
O=[N+]([O-])c1ccc(N2CCN(S(=O)(=O)c3ccccc3[N+](=O)[O-])CC2)cc1N1CCc2ccccc2C1,2,0,2,-11,112*
O=c1c2cc(Br)ccc2[nH]c(=S)n1Cc1ccccn1,3,0,7,-12,31*
COc1ccc(NC(=O)Nc2ccc3c(c2)C(=O)N([C@@H](C)CO)C[C@@H](C)[C@@H](CN(C)Cc2ccc4c(c2)OCO4)OCCCC[C@H](C)O3)cc1,4,1,2,0,-7
C[C@@H]1CCCCO[C@@H](CN(C)CC2CCCCC2)[C@@H](C)CN([C@H](C)CO)C(=O)c2cc(NS(=O)(=O)c3ccc(Cl)cc3)ccc2O1,9,-1,-8,-20,63*!
Cc1ccccc1NC(=O)Nc1ccc2c(c1)C(=O)N(C)[C@H]1CC[C@@H](CC(=O)O)O[C@@H]1CO2,.,0,.,.,1
Cc1ccccc1C(=O)N1CCC(C(=O)N(CC(C)C)c2c(N)n(CC(C)C)c(=O)[nH]c2=O)CC1,6,0,1,12,-11
CCCN1[C@@H]2c3ccc(-c4ccccc4F)c(=O)n3C[C@@H]2[C@@H](CO)[C@@H]1C(=O)N1CCCCC1,1,0,1,-9,8
C[C@@H]1CN([C@H](C)CO)S(=O)(=O)c2ccc(C3=CCCC3)cc2O[C@@H]1CN(C)Cc1cccnc1,-1,0,2,19,-2
O=C1c2cc([N+](=O)[O-])ccc2-c2ncccc21,4,0,.,-17,51*
O=S(=O)(c1ccc(F)cc1)N1CC[C@@H]2[C@@H](CO)Nc3ccc(C#Cc4cccc(F)c4)cc3[C@@H]21,3,0,-3,7,24*
CC(C)NC(=O)Nc1ccc2c(c1)C(=O)N([C@@H](C)CO)C[C@H](C)[C@H](CN(C)Cc1ccc(C(F)(F)F)cc1)OCCCC[C@@H](C)O2,8,0,0,21,-1

# Screening data from PubChem.
